Test results taken from the supplement of paper PMC10338343.
± gives the standard deviation. Whole data set: some 8,200 sequences, median “pre-steady-state target cleavage rate” near 0.024, cut for the highest 2% near 1.3. Shown is part of a subset that was picked to be rich in the highest values.

Test system: MIWI (PIWIL1) piRISC loaded with L1MC piRNA (30 nt)
Assay: pre-steady-state target cleavage rate (min^-1); MIWI and MILI are mouse PIWI proteins and EfPiwi is from a freshwater sponge; tags in brackets are library labels; higher = faster piRNA-guided slicing of the target
Conditions: guide: L1MC piRNA 5'p-UAACUAAAUACUAUGCAAGCUGUAGGUCCU
Method in brief: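 The method was Cleave-'n-Seq, in which uncleaved targets from a transcribed, DNA-blocked target RNA library were sequenced after exposure to active affinity-purified piRISC carrying one synthetic guide, with or without GTSF1 partner protein. Reactions contained 0.1 nM library, 1 nM piRISC and, where present, 500 nM GTSF1 in HEPES–potassium acetate buffer at 33 °C for 0–8 or 0–960 min. Reads were normalised to depth and to weakly complementary targets, three trials were pooled, and k3 was capped at 0.0001 min^-1. The pre-steady-state cleavage rate came from a burst-and-steady-state fit.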

[1] = auxiliary factor: 500 nM mouse GTSF1
[2] = auxiliary factor: none (no GTSF1)

Sequence | pre-steady-state target cleavage rate [1] | pre-steady-state target cleavage rate [2]
UCGACCUACACGUUGCAUAGUAUUUUCAAA | 0.224 ± 0.036 | 
UGGACCUACUAGCUUGCAUAGUAUUUAGUUA | 0.63 ± 0.036 | 0.0509 ± 0.01
UCGAGCUACAGCUUGCAUAGUAUUUAGAAA | 0.407 ± 0.039 | 0.0061 ± 0.0023
UCCUGGAUGAGCUUGCAUAGUAUUUAGUAUA | 0.702 ± 0.054 | 0.0165 ± 0.0055
UCCUCCUACAGCUUGCAUAGUAUUUUAGUUA | 1.04 ± 0.044 | 0.0227 ± 0.0055
UCCUGGAUGAGCUUGCAUAGUAUUAAGUAA | 0.197 ± 0.036 | 0.0178 ± 0.0055
UCCUGGAACAGCUUGCAUAUAUUUAGUUA | 0.0784 ± 0.011 | 0.0034 ± 0.0028
UCCUGGAUGAGCUUGCAAAGUAUUUUGUUA | 0.267 ± 0.029 | 0.0136 ± 0.0037
UGGACCCUACAGCUUGCAUAGUAUUUAGUUA | 1.42 ± 0.074 | 0.0808 ± 0.015
AGGACCUACAGUUUGCAUAGUAUUUAGUUA | 1.25 ± 0.073 | 0.0653 ± 0.0093
UCGAGCUUCAGCUUGCAUAGUAUUUAGUUA | 1.12 ± 0.046 | 0.0555 ± 0.0099
AGGACCUCAGCUUGCAUAGUAUUUAGUUA | 1.34 ± 0.077 | 0.0984 ± 0.019
UCCUGGAUCAGCUUGGAUAGUAUUUAGUUA | 0.775 ± 0.064 | 0.0476 ± 0.0092
AGGACCUACUGCUUGGAUAGUAUUUAGUUA | 1.34 ± 0.052 | 0.061 ± 0.0085
UGGACCUACAGCUUGCAUAGUAUUUCGUUA | 0.411 ± 0.054 | 0.0397 ± 0.0067
UCGACAUACAGCUUGCAUAGUAUUUAGUUA | 1.38 ± 0.043 | 0.071 ± 0.012
UCCACCUAUCAGCUUGCAUAGUAUUUAGUUA | 1.01 ± 0.037 | 0.0531 ± 0.011
UCCUCUACAGCUUGCAUAGUAUUUAGUUA | 1.34 ± 0.047 | 0.0659 ± 0.011
UCCACCUAGUGCUUGCAUAGUAUUUUCAAA | 0.0568 ± 0.012 | 
UCCUGCUACAGCUUGCAUAGUAUUUAGUCUA | 0.156 ± 0.025 | 0.00747 ± 0.0028
UCCUCCUACAGCUUGCAUACUAUUAAGUUA | 0.147 ± 0.022 | 0.00892 ± 0.0014

Sequence | pre-steady-state target cleavage rate [1] | pre-steady-state target cleavage rate [2]
UCCUCCUAUCAGCUUGCAUAGUAUUUAGUUA | 1.49 ± 0.072 | 0.0492 ± 0.011
UCCUGGUACUGCUUGGAUAGUAUUUAGUUA | 0.391 ± 0.078 | 0.0193 ± 0.0036
UCCUGGUACAGCAUGCAUAGUAAUUAGUUA | 0.457 ± 0.054 | 0.0118 ± 0.0031
UGGACCUACAGCUUGCAUAGUAUUUAGUA | 0.885 ± 0.062 | 0.0273 ± 0.0069
UCGACGUACACCUUGCAUAGUAUUUAGUUA | 1.23 ± 0.026 | 0.0575 ± 0.0089
UCCUGGAUGUCGAACGAUAGUAUUUAGUUUA | < 0.0001 | 
UCCUGGAACACUUGCAUAGUAUUUAGUUA | 0.596 ± 0.032 | 0.0132 ± 0.0044
AGGACCUACACCUUGGAUAGUAUUUAGUUA | 0.817 ± 0.061 | 0.0497 ± 0.0086
UGGACCUACAGCUUGCAUAGUUAUUACAAA | 0.0207 ± 0.0062 | 
AGGACCUACAGCUUGACAUAGUAUUUAGUUA | 1.07 ± 0.093 | 0.0105 ± 0.0047
UCGACCUACAGCUUGAUAGUAUUUAGUUA | 1.08 ± 0.067 | 0.00731 ± 0.0024
UCGACCUACAGCUUGCUUAGUAUUUAGUAA | 1.02 ± 0.068 | 0.0176 ± 0.005
UGCACCUACAGCUUGCUUAGUAUUUAGUUA | 1.25 ± 0.092 | 0.031 ± 0.0064
UCCUGGAUGUCGUUAGCAUAGUAUUUAGUUA | 0.0102 ± 0.0036 | 
UCCUCCUACAGCUUGCAUAGAAUUUACAAA | 0.295 ± 0.045 | 
UGGACCUGACAGCUUGCAUAGUAUUUAGUUA | 1.56 ± 0.12 | 0.0824 ± 0.017
UCCUGGUACAGCUUGCAUUGUAUUUAGAAA | 0.0478 ± 0.013 | 
UCGAGCUAGAGCUUGCAUAGUAUUUAGUUA | 0.962 ± 0.051 | 0.0483 ± 0.0092
UCCUGGAUCAGCUUGCAUAGUAUUUAGUA | 0.838 ± 0.043 | 0.0119 ± 0.0038
UCCUCCUUCAGCUUGCUUAGUAUUUAGUUA | 1.31 ± 0.054 | 0.0243 ± 0.0053
UCCUGGUACAGCUUGACAUAGUAUUUAGUUA | 0.271 ± 0.027 | 

Sequence | pre-steady-state target cleavage rate [1] | pre-steady-state target cleavage rate [2]
AGGACCUACACCUUGCUUAGUAUUUAGUUA | 1.17 ± 0.057 | 0.046 ± 0.0082
UCCUGGAUCAGCUUGCAUACUAAUUAGUUA | 0.0563 ± 0.0091 | 0.00771 ± 0.0023
AGGAGGUACAGCUUGCAUAGUAUUUAGUUA | 1.5 ± 0.072 | 0.0721 ± 0.011
UCGACCUACAGCUUGCAUAUUAUUUAGUUA | 1.5 ± 0.072 | 0.0515 ± 0.013
UCCACCUACAGCCUGCAUAGUAUUUAGUUA | 1.15 ± 0.033 | 0.0634 ± 0.01
UCCAGCCUACAGCUUGCAUAGUAUUUAGUUA | 1.32 ± 0.062 | 0.0623 ± 0.0092
AGGACCUACAGCUUGGCAUAGUAUUUAGUUA | 1.17 ± 0.17 | 0.0407 ± 0.0099
UCCACCUAGAGCUAGCAUAGUAUUUAGUUA | 0.339 ± 0.042 | 0.0098 ± 0.0019
UCCUGCUACAGCUUGCAUUGAAUUUAGUUA | 0.168 ± 0.012 | 0.00991 ± 0.0044
UGGACCUUCAGCUUGCAUAGUAUAUAGUUA | 1 ± 0.053 | 0.0376 ± 0.0085
UCCACCAACAGCAUGCAUAGUAUUUAGUUA | 0.943 ± 0.032 | 0.0211 ± 0.0046
AGGUACCUACAGCUUGCAUAGUAUUUAGUUA | 1.35 ± 0.21 | 0.481 ± 0.15
UGCACCAACAGCUUGCAUAGUAUUUAGUUA | 1.23 ± 0.056 | 0.0613 ± 0.0098
UGGCCUACAGCUUGCAUAGUAUUUAGUUA | 1.46 ± 0.076 | 0.0761 ± 0.014
UGGACCUACAGCAUGGAUAGUAUUUAGUUA | 1.47 ± 0.1 | 0.0301 ± 0.0054
UCCUGCUACAGCUUGCUUAGUAUAUAGUUA | 0.404 ± 0.038 | 0.0128 ± 0.0044
UGGACCGACAGCUUGCAUAGUAUUUAGUUA | 1.45 ± 0.076 | 0.0713 ± 0.013
UCCACCUACGCUUGCAUAGUAUUUAGUUA | 0.998 ± 0.04 | 0.0451 ± 0.0077
UGGAGCUACAGCUUGCAUAGUAUUUUGUUA | 0.992 ± 0.05 | 0.0525 ± 0.0077
UCCUGGUACUGCUUGCAAAGUAUUUAGUUA | 0.46 ± 0.036 | 0.0221 ± 0.0052
UGGACCUACAGCUUGCAUAUUAUUUAGUUA | 1.71 ± 0.12 | 0.0442 ± 0.0088
